Source: PubChem
An excerpt weighted towards active compounds, which were near 3.3% of everything screened.
PI5P4K alpha inh = blocks human PI5P4K alpha kinase activity; max response, %; PI5P4Kalpha enzyme, ADP-Glo luminescence, 60 min; stronger effect = lower value; hit rate 1.2% among 330,000; P48426; active = max response of -50% or lower; inconclusive = between -30% and -50%; inactive = -30% or higher; also: value at the top dose of about 77 µM
Target sequence (P48426 whole entry, looked up): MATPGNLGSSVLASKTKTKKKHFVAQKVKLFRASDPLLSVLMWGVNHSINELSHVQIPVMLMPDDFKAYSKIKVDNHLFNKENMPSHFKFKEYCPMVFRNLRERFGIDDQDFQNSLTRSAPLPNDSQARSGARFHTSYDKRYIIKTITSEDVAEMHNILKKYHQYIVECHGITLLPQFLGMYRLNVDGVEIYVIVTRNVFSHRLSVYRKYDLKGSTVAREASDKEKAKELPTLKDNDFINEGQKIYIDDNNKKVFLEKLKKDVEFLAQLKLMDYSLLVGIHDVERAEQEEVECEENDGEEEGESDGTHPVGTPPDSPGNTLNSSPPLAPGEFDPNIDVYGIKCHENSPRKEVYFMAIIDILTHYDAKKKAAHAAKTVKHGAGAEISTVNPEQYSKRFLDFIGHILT
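Luminescence from ADP-Glo served as readout of PI5P4Kalpha activity in a qHTS format. Reaction: enzyme, substrate, compound, ATP at 5 microM final, 60 min at RT.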
LDHA block = blocks human lactate dehydrogenase A; P00338; purified LDHA, NADH/diaphorase-resazurin fluorescence; stronger effect = lower value; activity change, % (values are at about 110 or 230 µM); hit rate 0.15% among 480,000; AID 1347041; in the data active = activity change below about -30%; inconclusive = mostly about -25% to -30%
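Human LDH5 (2 nM) was incubated with 0.06 mM NADH and 0.2 mM pyruvate for 5 min at room temperature in Tris pH 7.4. Remaining NADH was coupled through diaphorase/resazurin, and resorufin fluorescence was read at 0 and 20 min.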
PI4K2A inh = inhibitors of human PI4K2A; purified PI4K2A, ADP-Glo luminescence, 1 h; stronger effect = lower value; activity change, negative = inhibition, % at 76.9 µM; Q9BTU6; hit rate 0.13% among 420,000; in the data active = activity change below about -50%; inconclusive = mostly about -30% to -49%
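PI4K2A activity was measured by ADP-Glo luminescence: enzyme (4 ug/mL stock) and phosphatidylinositol (1.2 mM stock) in Tris pH 7.5/MgCl2/EGTA/Triton X-100 buffer were reacted with ATP (300 microM stock) for one hour at ambient temperature.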
D3 ag = D3 dopamine receptor (human) agonism; P35462; hit rate 0.58% among 410,000; D3R DiscoveRx beta-arrestin cells, luminescence, 90 min; max activation, %; in the data active = max activation above about 30%
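Cells at 1500/well, incubated overnight, then treated with pinned compounds (dopamine as control) for 90 min at 37 degrees C. DiscoveRx reagent added for 30 - 60 minutes at room temperature; luminescence read.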
D3 antag = D3 dopamine receptor (human) antagonism; P35462; max response, negative = inhibition, %; D3R cells, DiscoveRx beta-arrestin luminescence, antagonist mode; stronger effect = lower value; hit rate 2.5% among 360,000; in the data active = max response below about -50%; inconclusive = no clear call, values can overlap the other calls
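Cells plated overnight at 1500 cells/well, then exposed to library compounds with dopamine controls for 90 minutes at 37 degrees C. DiscoveRx reagent added for 30–60 minutes at room temperature; luminescence read, quantitative HTS format.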
Large screens that a line does not name were inactive; ! = not confirmed by another sample.

OC1(c2ccc(Cl)cc2)CCN(Cc2cn[nH]c2-c2ccc(F)cc2)CC1	D3 antag -97.6
Cc1nn(-c2ccccc2)c(C)c1NC(=O)COc1ccc2ccccc2c1	D3 ag 31.3 (no result: PI5P4K alpha inh)
O=C(N/N=C/c1cc([N+](=O)[O-])ccc1O)Nc1ccccc1	D3 antag -75.1
CCOCCn1c(=O)c2c(nc(-n3nc(CC)cc3CC)n2CC)n(C)c1=O	none (no result: PI5P4K alpha inh, PI4K2A inh, D3 ag, D3 antag)
Cc1cc(C(=O)CSc2nncs2)c(C)n1-c1c(C)n(C)n(-c2ccccc2)c1=O	D3 antag -95 (no result: PI5P4K alpha inh)
Cc1ccc(C)n1-c1c(C(=O)N2CCCC2)sc2ncccc12	none (no result: PI5P4K alpha inh, PI4K2A inh, D3 ag, D3 antag)
Cc1cc(C)c2c(=O)cc(C(=O)NCc3ccc4c(c3)OCO4)oc2c1	none (no result: PI5P4K alpha inh, PI4K2A inh, D3 ag, D3 antag)
CCSc1nnc2c(n1)OC(C)N(C(=O)CC)c1ccccc1-2 (configuration not stated)	none (no result: PI5P4K alpha inh, PI4K2A inh, D3 ag, D3 antag)
C=C1C(=O)[C@]23C[C@H]1CCC2[C@@]1(C)C(C[C@@H]3O)[C@](C)(C(=O)OC)CC[C@@H]1OC(C)=O (some centres not stated)	D3 antag -132.5
CN(C)c1ccc(C=c2c3ccccc3n3c2c2ccccc2[n+]3C)cc1	PI5P4K alpha inh -75.0, D3 antag inconclusive
CCCCC(CC)C(=O)Nc1cc(C)ccc1C (configuration not stated)	none (no result: PI5P4K alpha inh, PI4K2A inh, D3 ag, D3 antag)
Nc1ccccc1SC(CC(=O)c1ccccc1)c1ccc([N+](=O)[O-])cc1 (configuration not stated)	D3 antag -51.4
O=c1nc(/C=C/c2cccn2-c2ccc([N+](=O)[O-])cc2)cc(C(F)(F)F)[nH]1	PI5P4K alpha inh -69
Nc1ncc(-c2ccc(F)cc2)nc1N1CCN(CCO)CC1	none
N#Cc1nc(-c2ccccc2)oc1NCCN1CCCCC1	D3 antag -72.3
CCOC(=O)c1cc(NC(C)=O)ccc1N1CCOCC1	none (no result: PI5P4K alpha inh, PI4K2A inh, D3 ag, D3 antag)
Cc1cc(C)c(Nc2cc(S(=O)(=O)O)c(N)c3c2C(=O)c2ccccc2C3=O)c(C)c1	PI5P4K alpha inh -61, LDHA block inconclusive, PI4K2A inh inconclusive
Cc1cc(C)n2ncc(-c3noc(C(=O)NC4CCCCCC4)n3)c2n1	none (no result: PI5P4K alpha inh, PI4K2A inh, D3 ag, D3 antag)
CCN1CCN(C(=O)c2ccc3c(=O)n(CCC4=CCCCC4)c(=O)[nH]c3c2)CC1	D3 antag -53.8
Cc1ccc2c(c1)C(C)CC(C)(C)N2C(=O)CN1CCN(C)CC1 (configuration not stated)	LDHA block -40.0, D3 antag -93.1
CC(=NNC(=S)Nc1ccc(C)cc1)c1ccccn1	D3 antag -50.5
N#CCCN1CCN(Cn2c3ccccc3c3ccccc32)CC1	none
Cc1ccc(/C=C/C(=O)c2cc(Br)ccc2OC(=O)c2ccco2)cc1	none
CCCCOc1ccc(OCCCN2CCOCC2)cc1	D3 ag 87.3!
O=[N+]([O-])c1c(-n2nnc3ccccc32)nn(-c2ccccc2)c1C(Cl)Cl	none (no result: PI5P4K alpha inh, PI4K2A inh, D3 ag, D3 antag)
CCCCC/C=C\C/C=C\C/C=C\CCCCC(=O)O	PI5P4K alpha inh -54
CN(C)CCCOC(=O)c1ccc(Cl)cc1Cl	D3 antag inconclusive (no result: PI5P4K alpha inh)
O/N=C/c1ccc(Cl)cc1Cl	none (no result: PI5P4K alpha inh, PI4K2A inh, D3 ag, D3 antag)
C=CCNC(=O)c1ccccc1NC(=O)c1cnc2ccccc2n1	none (no result: PI5P4K alpha inh, PI4K2A inh, D3 ag, D3 antag)
O=C(Cn1cnc2sccc2c1=O)N1N=C(c2ccco2)CC1c1ccco1 (configuration not stated)	none (no result: PI5P4K alpha inh, PI4K2A inh, D3 ag, D3 antag)
CCc1ccc(CCC(=O)NCc2cccnc2)cc1	none (no result: PI5P4K alpha inh, PI4K2A inh, D3 ag, D3 antag)
Cc1ccc(NC(=S)NC2CCN(Cc3ccccc3)CC2)c(C)c1	D3 antag inconclusive
Cc1cc(C)c2oc(C(=O)Nc3ccc(S(=O)(=O)Nc4nccs4)cc3)cc(=O)c2c1	none
CCCCn1c(N)c(N(CCOC)C(=O)c2cccc(OC(F)F)c2)c(=O)[nH]c1=O	none (no result: PI5P4K alpha inh, PI4K2A inh, D3 ag, D3 antag)
O=C(O)c1cccc(-c2ccc(CNC3CCCCC3)o2)c1	none (no result: PI5P4K alpha inh, PI4K2A inh, D3 ag, D3 antag)
COCCCn1c(=NC(=O)c2ccccc2)c(C#N)cc2c(=O)n3cccc(C)c3nc21	none
CCCCNc1c(-c2cccc(SC(C)CC)c2)nc2ccc(Cl)cn12 (configuration not stated)	none
O=C(NCCCCCO)C1CCN(c2nc(Cl)nc3nc[nH]c23)CC1	none (no result: PI5P4K alpha inh, PI4K2A inh, D3 ag, D3 antag)
Cc1ccc(Nc2nc(N)c([N+](=O)[O-])c(N3CCOCC3)n2)cc1C	none
CC(C)(CNC(=O)c1ccccc1NS(C)(=O)=O)N1CCCCC1	D3 antag -58.1
Cn1nc(C(=O)NCc2cnn(-c3ccccc3)c2)c2ccccc2c1=O	none (no result: PI5P4K alpha inh, PI4K2A inh, D3 ag, D3 antag)
CCn1cc(C(=O)CSc2nnc(C)s2)c2ccccc21	none (no result: PI5P4K alpha inh, PI4K2A inh, D3 ag, D3 antag)
CN1CCN(CC(=O)N2c3ccccc3C(C)(c3ccccc3)CC2(C)C)CC1 (configuration not stated)	none
O=[N+]([O-])c1ccc(Sc2ncccn2)c([N+](=O)[O-])c1	none
C1=CC2c3ccccc3NC(c3ccncc3)C2C1 (configuration not stated)	PI5P4K alpha inh -57
Cc1cc(C)n(CC(=O)c2ccc(Cl)cc2)n1	none
NC(=O)c1ccc(NCCc2cccs2)cc1	D3 antag -50.2
Cc1ccc(NC(=S)NNC(=O)c2cn(C)nc2C)cc1	D3 antag -66.9
Cc1ccc2c(COC(=O)c3cc(S(=O)(=O)N4CCOCC4)ccc3C)cc(=O)oc2c1	none (no result: PI5P4K alpha inh, PI4K2A inh, D3 ag, D3 antag)
O=C(Nc1ccccc1O)c1cc2cc(Br)ccc2oc1=O	none
CCN1CCN(c2nc(Nc3cccc(C)c3)nc(N)c2[N+](=O)[O-])CC1	D3 antag -65.1
CCOC(=O)C1(Cc2ccccc2C(F)(F)F)CCN(C(C)CSC)CC1 (configuration not stated)	D3 antag -53.8
CCOC(=O)c1c(C)[nH]c(C)c1C(=O)COc1ncnc2ccccc12	PI5P4K alpha inh -55
O=C(CN1CCN(c2ccccc2O)CC1)Nc1ccc2c(c1)CCC2	D3 antag -71.5
CN1CCN(c2nc(Nc3ccccc3)nc(N)c2[N+](=O)[O-])CC1	D3 antag -66.6
CC(Oc1ccccc1)C(=O)NC1CCN(Cc2ccccc2)CC1 (configuration not stated)	D3 antag -59 (no result: PI5P4K alpha inh)
